# Assay results: PubChem BioAssay AID1345082 (National Center for Advancing Translational Sciences (NCATS), 2018)
# Hit rate of the full screen: of about 94,000 compounds, about 4,000 (4.3%) were called active. Inconclusive results (about 29%) are left out. Many of the other results were omitted from the sample, so actives are more common in it than they were. Values without a mark were called inactive. The call rests on the fitted dose curve; in most records, active means well fitted inhibition curve with a large enough effect; inconclusive means small, poorly fitted or top-dose-only effect; inactive means no such curve, though single readings can be large or run the other way.
# Experiment: Cytotoxic Profiling in NIH 3T3 Cell Line of Diverse Libraries Using Quantitative High-Throughput Screening; further: nearly all actives have a fitted effect of over 55% in size
# Details: NIH 3T3 viability, CellTiter-Glo ATP luminescence, 48-72 h; series mostly up to 96.7 µM; activity change, negative = cytotoxicity: at the top concentration
# Text: Cell-based phenotypic screening is a commonly used approach to discover biological pathways, novel drug targets, chemical probes and high-quality hit-to-lead molecules. Many hits identified from high-throughput screening campaign are ruled out through a series of follow-up potency, selectivity/specificity, and cytotoxicity assays. Prioritization of molecules with little or no cytotoxicity for a more in-depth downstream evaluation influence the future direction of projects, so cytotoxicity profiling of the screening libraries at early stage is essential for increasing the likelihood of candidate success. In this study, we analyzed results from a cell-based cytotoxicity screening campaign, comprising nearly 10,000 compounds in NCATS annotated libraries, and over 100,000 compounds in a diversity library, evaluated in four normal cell lines (HEK 293, NIH 3T3, CRL-7250 and HaCat) and a cancer cell line (KB 3-1, a HeLa subline) with overall screening outcomes, hit rates, pan-activity and selectivity. For the annotated library, we also examined the primary targets and mechanistic pathways regularly associated with cell death. To our knowledge, this is the first study to use high-throughput screening to profile large libraries for cytotoxicity assessment in both normal and cancer cell lines. In summary, the results generated here constitutes a valuable resource for the scientific community and provides insight on identifying cytotoxic compounds with particular mechanisms of action, and prioritizing compounds with suitable cytotoxicity profile for further evaluation.
# NIH 3T3 cells were seeded into white 1536-well plates using a Multidrop Combi peristaltic dispenser (ThermoFisher, Waltham, MA) at a density of 400 cells/well in 5 uL of medium respectively. A pintool (Kalypsys) was used to transfer 23 nL of compound solution to the 1536-well assay plates. After 48 or 72 hr incubation at 37 degree Celsius, 5% CO2 and 95% humidity, 2.5 uL of CellTiter-Glo (Promega) was dispensed into each well using a dispenser (Aspect Automation, St. Paul, MN) with solenoid valves (Lee Valves, Westbrook CT). Plates were left at room temperature for 10 min before imaging the ATP-coupled luminescence using a ViewLux microplate imager (PerkinElmer, Waltham, MA).
# On the % scale 0 is the no-effect control and ±100 the full control effect; potency means the concentration at half of the fitted maximal effect.
SMILES,"activity change, negative = cytotoxicity",outcome,Potency
O=C(NC1CCCC1)NC1CCN(c2ccc3nnc(-c4ccccc4)n3n2)CC1,-31.4%,–,–
COc1ccc(S(=O)(=O)NCCc2noc(-c3ccncc3)n2)cc1,-28.4%,–,–
O=C(c1cccn1C1CC1)N1C[C@H](CO)C[C@H](CN2CCCC2)C1,-2.77%,–,–
COc1ccc(N2CCC(NS(=O)(=O)C3CC3)C2=O)cc1 (centres undefined),-15.8%,–,–
COc1ccccc1C(=O)N1CCCN(c2ccc3nnc(C)n3n2)CC1,0.238%,–,–
CNC(=O)N1CCC(C2CCN(C(=O)CSC)C2)CC1 (centres undefined),-4.44%,–,–
Cc1ccc(-c2cccc(CN3CCCC(NC(=O)c4ccc(C(F)(F)F)cc4)C3)c2)cc1Cl (centres undefined),-4.84%,–,–
Cc1noc(C)c1[S+](=O)([O-])N1CCC2(CC1)C(=O)NN=C2c1cccnc1,-26.3%,–,–
Cc1cnc(CC2CCN(S(=O)(=O)c3ccc(C#N)cc3)C2)n1Cc1ccccc1 (centres undefined),-19.8%,–,–
Cc1nc(-c2cn(C3CCCN(C(=O)c4sccc4C)C3)nn2)no1 (centres undefined),-3.14%,–,–
COCCOc1cc(=O)n2c(c1C(=O)NCc1ccccc1)CCOCC2,–,inactive,–
O=C1c2c(nc(COc3ccccc3)n2Cc2ccccc2)NCCN1Cc1cccc(Cl)c1,–,–,28.2 µM (active)
C[S+](=O)([O-])N1CCC2(C1)N=C(c1ccccn1)C(=O)N2 (centres undefined),3.04% [at 138 µM],–,–
O=C(c1ccco1)N1Cc2[nH]cnc2C[C@H]1c1nc(-c2ccncc2)no1,-11.2% [at 138 µM],–,–
C=CCC1(C(=O)O)CCCN(Cc2cn[nH]c2C(=O)O)C1 (centres undefined),0.72%,–,–
COc1ccc2cc(-c3[nH]ncc3CN3CCN(c4cccc(C)n4)CC3)ccc2c1,–,–,28.2 µM (active)
CN(C)CCNC(=O)c1nc2nc(-c3ccccc3)c(-c3cccc(F)c3)cc2n1C,–,–,25.1 µM (active)
O=C(NCCC1COc2ccccc2O1)c1ccc(N2CCCOCC2)nc1 (centres undefined),-4.44%,–,–
O=C(NC1CCCCC1)N1CCCC(Cn2c(C3CC3)nc3cccnc32)C1 (centres undefined),-7.77%,–,–
CNC(=O)[C@@H]1[C@H]2CN(C3CCCCCC3)CCN2C[C@H]1c1ccccc1,-42.5%,–,–
COc1ccccc1-c1cc(C(=O)N(C)C)nc2c1cnn2C,3.84%,–,–
Cc1ccc(OCc2nc(C3CCN(C(=O)c4c5c(nc6ccccc46)CCCC5)CC3)no2)cc1,-25.4%,–,–
O=C(NCc1cccc(F)c1)C1CN(c2ccccc2)C(=O)N1 (centres undefined),-20.5% [at 138 µM],–,–
COc1ccc2nc3n(c2c1)[C@@H](CNC1CCCCC1)COC3,–,–,39.8 µM (active)
Cc1ccc(-c2cccc(CN3CCCC(NC(=O)c4ccc(Cl)cc4)C3)c2)cc1Cl (centres undefined),-17.6%,–,–

SMILES,"activity change, negative = cytotoxicity",outcome,Potency
Cc1cc2nc3n(c(=O)c2n1CC(=O)Nc1cccc(C(F)(F)F)c1)CCCC3,-24.2%,–,–
Cc1cc(Cn2cc3c4c(cccc42)[C@H](CC(C)C)N[C@H](C(=O)N2CCCCCC2)C3)no1,–,–,31.6 µM (active)
Cc1ccc(CN2CCOC[C@H]2c2ncc(-c3cccc(F)c3)[nH]2)cc1,–,–,79.4 µM (active)
Cc1nc(-c2c3n(c(=O)n(CC(=O)Nc4ccccc4C)c2=O)CCCCC3)no1,-7.9%,–,–
Cc1ccccc1NC(=O)CN1C(=O)NC(c2ccccc2Cl)C2=C1COC2=O (centres undefined),3.33%,–,–
O=C(Nc1cccnc1)c1ccc2c(c1)OCCN(Cc1ncccn1)C2,-15.5% [at 138 µM],–,–
O=C(c1ccc2c(c1)OCO2)N1CCC(n2c(=O)[nH]c3ccccc32)CC1,-23%,–,–
COc1ccc(C(=O)N2CCCC2C(=O)N2CCCC2c2nc3ccncc3[nH]2)cc1 (centres undefined),-3.18%,–,–
c1cc(-c2ccc3c(c2)OCCCO3)n2ncnc2n1,-6.36%,–,–
Cc1cc(C(=O)NCC2(COc3cccnc3)C[C@@H](O)[C@@H](O)C2)n(C)n1 (some centres undefined),-25.3% [at 174 µM],–,–
COc1ccc(-c2cccc(C(=O)NC3CC3)c2)nn1,-28.6% [at 138 µM],–,–
O=C(NCC1CC1)c1ccc2nnc(CC3CC3)n2c1,-23.9% [at 138 µM],–,–
Cc1cc(C(=O)N2CCC(N3C(=O)C(O)C34CCCCC4)CC2)nn1C (centres undefined),-3.23%,–,–
O=C(Nc1ccsc1)N[C@H]1C[C@H]2C(=O)NC[C@@H](CCC(=O)N3CCC(O)CC3)N2C1,-28.9% [at 174 µM],–,–
CC1=C[C@@H](CN(C)CCc2ccccn2)[C@H](C(C)C)C[C@H]1Cc1nnc(-c2ccccc2F)o1,–,–,35.5 µM (active)
CC(C)NC(=O)NC[C@H]1O[C@@H]2C[C@@H](CC(=O)NCc3nccn3C)O[C@@H]2[C@@H]1O,-20.6% [at 174 µM],–,–
O=C(Cc1ccc(F)cc1)NC1CCN(c2cn[nH]c(=O)c2)CC1,–,inactive,–
COc1ccc(-c2cccc(C(=O)N3CCN(C(=O)Cc4cccc(Cl)c4)CC3)c2)nn1,-25.1%,–,–
O=C(c1ccccc1)N1CCCCC1c1nc(C2CC2)n[nH]1 (centres undefined),–,inactive,–
CCOCCOC1CCN(C(=O)NCc2ccc(F)cc2)CC1,-4.23%,–,–
O=C(NC1CCCN(Cc2ccc(-c3cncnc3)cc2)C1)c1ccccc1 (centres undefined),-26.2%,–,–
Cc1cccc(-c2noc([C@@H]3Cc4nc[nH]c4CN3C(=O)CCC(=O)O)n2)c1,-4.77% [at 174 µM],–,–
COC(=O)[C@@H]1Cc2c([nH]c3ccccc23)[C@H]2C[C@H](NCCNC(C)=O)C[C@@H](c3ccc(C)cc3)N21,–,–,25.1 µM (active)
O=C(NCc1cccnc1)C1CCCN(c2cnn(Cc3ccccc3)c(=O)c2)C1 (centres undefined),-24.1%,–,–
